The results in this text go back to PubChem BioAssay.

Assay [1] is described as follows: inhibitors of TNFa-induced NFkB p65 translocation, primary screen, imaging, HUVEC, MLSMR starter and 10KST1 sets (AID 438;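 active = inhibition above 20% together with a positive visual image hit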;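 also: compound added about 3h40 before a 20 min TNFalpha stimulation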;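 as to inhibition: signal is the nuclear over cytoplasmic p65 intensity ratio per well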). The note with it: HUVEC TNFa-induced p65 nuclear translocation; cell count: measured here: nuclei count (cytotoxicity indicator), at 2.08 µM; inhibition: at 2 µM, stronger effect = higher value, 0% TNFa-plus-vehicle, 100% no-TNFa wells.
Assay [2] can be described thus: inhibitors of mutant huntingtin aggregation, primary screen, imaging, exon1htt(103Q)mCFP cells, high-content imaging (AID 483;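 active = visual image review flags a hit and inhibition of aggregation exceeds 20%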;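 also: compound exposure lasted 3 days before fixation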;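 as to nuclei count: percent of the per-plate median nuclei count of sample wells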). The conditions noted are these: exon1htt(103Q)mCFP cell line, aggregate imaging, at 2 µM; inhibition of aggregation: stronger effect = higher value; nuclei count: measured here: cell count, toxicity.
A short description of assay [3]: inhibitors of E-selectin induction by TNFa, primary screen, imaging, HUVEC, immunofluorescence, MLSMR starter and 10KST1 sets (AID 487;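 active = visually confirmed hit in the image check and inhibition above 20%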;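 as to inhibition: signal is fraction of cell area covered by stained E-selectin grains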;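 as to nuclei count: 100% = median nuclei count of all wells on the same plate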). The conditions noted are these: HUVEC TNFalpha-induced E-selectin immunofluorescence imaging, at 2 µM; inhibition: stronger effect = higher value; nuclei count: measured here: cell number, toxicity.
In assay [4] the target is Voltage-gated potassium channel subunit beta-2 (Rattus norvegicus) (UniProt P62483). In words: KvBeta enzyme negative modulators, primary screen, biochemical, NADPH fluorescence (AID 622;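 active = fluorescence slope higher than the sample average by over 3 SD, cut at about -0.22 in these data, passing the limit was not always enough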;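 also: slope of raw intensity against log time taken from 70 to 1610 s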). The note with it: recombinant KvBeta, 4-cyanobenzaldehyde reduction, at 10 µM, stronger effect = higher value.
Assay [5] has the same target. In words: KvBeta positive modulators, primary screen, biochemical, NADPH fluorescence (AID 623;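 active = NADPH fluorescence slope more negative than the mean of all samples by about 3 SD, 99.7% confidence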;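 also: fluorescence intensity change per second fitted from 20 to 320 s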). The note with it: Recombinant KvBeta, NADPH fluorescence decrease slope, 10 min; at 10 µM; stronger effect = lower value.
Assay [6] deals with Alpha-2C adrenergic receptor (Homo sapiens) (UniProt P18825). In words: modulators of alpha2C/GIRK thallium flux, primary screen, cell-based, HEK293 alpha2C/GIRK1/2 (AID 624;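 active = fluorescence slope after compound addition differing from the mean of all screened samples at 99.7% confidence, in either direction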;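 also: slope of fluorescence ratio to pre-addition baseline per second over 15 to 24 s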). The note with it: thallium flux BTC fluorescence, at 10 µM, actives lie on both sides.
Assay [7] in a line: inhibitors of Sendai virus-induced IRF3 signaling, primary screen, TLR/RLR signaling modifier project, cell-based, Sendai virus stimulus, luciferase, 10K MLSCN set (AID 602276).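 Also: firefly luciferase from ISG56 promoter only with Renilla not read in this screen; 0% = Sendai virus plus DMSO and 100% = medium plus DMSO without virus.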 The note with it: HEK293 RL24 IRF3 luciferase reporter, at 10 µM, stronger effect = higher value. For orientation: Reporter assays use an easily measured gene product as a stand-in for the process of interest.
Assay [8] is described as follows: inhibitors of poly I:C-induced TLR3 signaling, primary screen, cell-based, poly I:C stimulus, luciferase, 10K MLSCN set (AID 602277;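 active = inhibition of the reporter signal at or above 50%; inactive = inhibition below 50%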). The note with it: HEK293-TLR3 RL24 IRF3 luciferase reporter, at 10 µM, stronger effect = higher value.

Activity calls are given as the source filed them.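 The calls were made as follows, unless noted: active = inhibition at or above 50% at 10 µM; inactive = inhibition below 50%.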

Sequence of Voltage-gated potassium channel subunit beta-2 (Rattus norvegicus) (P62483 whole entry, looked up): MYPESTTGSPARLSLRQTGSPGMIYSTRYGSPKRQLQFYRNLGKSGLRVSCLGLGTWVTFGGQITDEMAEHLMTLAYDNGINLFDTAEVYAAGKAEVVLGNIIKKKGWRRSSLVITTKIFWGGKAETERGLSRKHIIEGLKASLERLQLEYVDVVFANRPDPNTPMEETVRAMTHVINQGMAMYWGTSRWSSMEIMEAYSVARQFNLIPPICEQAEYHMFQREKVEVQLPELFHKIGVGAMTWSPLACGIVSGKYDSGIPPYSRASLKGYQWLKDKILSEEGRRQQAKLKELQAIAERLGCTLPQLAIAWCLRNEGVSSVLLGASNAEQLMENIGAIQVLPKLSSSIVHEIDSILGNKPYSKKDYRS
Sequence of Alpha-2C adrenergic receptor (Homo sapiens) (P18825 whole entry, looked up): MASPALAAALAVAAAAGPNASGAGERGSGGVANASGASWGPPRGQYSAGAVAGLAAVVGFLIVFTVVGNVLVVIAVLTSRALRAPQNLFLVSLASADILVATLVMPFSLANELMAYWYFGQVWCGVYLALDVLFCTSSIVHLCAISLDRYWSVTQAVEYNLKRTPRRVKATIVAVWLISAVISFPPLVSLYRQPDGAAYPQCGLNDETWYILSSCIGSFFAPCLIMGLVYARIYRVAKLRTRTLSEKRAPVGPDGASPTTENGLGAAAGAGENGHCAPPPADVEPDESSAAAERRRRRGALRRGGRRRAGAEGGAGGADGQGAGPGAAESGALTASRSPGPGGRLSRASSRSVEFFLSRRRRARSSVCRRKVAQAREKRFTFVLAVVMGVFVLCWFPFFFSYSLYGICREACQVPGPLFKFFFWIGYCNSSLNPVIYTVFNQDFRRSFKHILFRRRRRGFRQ

The term inhibition denotes the relative decrease from the control value, in per cent. In the case of `COC(=O)c1cn(NC(=O)c2cccnc2)c(=O)c2ccccc12`, the cell count in assay [1] turned out to be 364. The inhibition in assay [1] was 2.5% (inactive); in assay [3], 29.8% (inactive); in assay [7], 10.1% (inactive); in assay [8], 18.9% (inactive). In assay [2], the inhibition of aggregation was -32.8% (inactive). Besides, the nuclei count in assay [2] came out at 112%; in assay [3], 115%. Moreover, the fluorescence slope in assay [4] is -0.538 (inactive). In addition, in assay [5], the NADPH fluorescence slope was -6.1e-05 (inactive). Also, the slope in assay [6] was 0.00509 (inactive).
For the compound `Cc1ccccc1Cn1nc(C)c(NC(=O)c2noc3c2CCc2ccccc2-3)c1C`, the cell count in assay [1] was determined as 720. The inhibition in assay [1] is 2.9% (inactive); in assay [3] it was -88.7% (inactive); in assay [7], 8.23% (inactive); in assay [8], 0.0552% (inactive). Besides, the inhibition of aggregation in assay [2] was 4.7% (inactive). Besides, the results for the nuclei count in assay [2] and in assay [3] were 78.3% and 108%, respectively. The fluorescence slope in assay [4] was -0.588 (inactive). The NADPH fluorescence slope in assay [5] is 4e-06 (inactive). Further, the slope in assay [6] was 0.00754 (inactive).
Take `CC(C)(O)C1=NOC(c2ccccc2)C1` (centres undefined): in assay [1], the cell count turned out to be 647. Moreover, the inhibition in assay [1] was -6.5% (inactive); in assay [3], -43.3% (inactive); in assay [7] it was 6.77% (inactive); in assay [8], 22.8% (inactive). Also, in assay [2], the inhibition of aggregation is -4.9% (inactive). Also, the nuclei count in assay [2] turned out to be 98.5%; in assay [3] it was 99.1%. The fluorescence slope in assay [4] was -0.411 (inactive). Further, the NADPH fluorescence slope in assay [5] is 1.7e-07 (inactive). The slope in assay [6] was 0.00603 (inactive).
As for `CCS(=O)(=O)N1CCCC(C(=O)NCCc2ccc(OC)c(OC)c2)C1` (centres undefined), the cell count in assay [1] was found to be 709. Moreover, the inhibition in assay [1] was -12.8% (inactive); in assay [3] it was 45.8% (inactive); in assay [7], -5.06% (inactive); in assay [8] it was -6.59% (inactive). In assay [2], the inhibition of aggregation is -9.5% (inactive). Moreover, the nuclei count amounted to 111% in assay [2] and 109% in assay [3]. In addition, the fluorescence slope in assay [4] was -0.43 (inactive). The NADPH fluorescence slope in assay [5] is 4.5e-06 (inactive). Besides, the slope in assay [6] is 0.00594 (inactive).
As for `COC(=O)c1ccc(NC(=O)C(C)N2C(=O)c3ccccc3C2=O)cc1` (centres undefined), in assay [1], the cell count is 593. Also, the inhibition was -1.8% (inactive) in assay [1], -39.9% (inactive) in assay [3], -2.42% (inactive) in assay [7] and 3.26% (inactive) in assay [8]. For the same compound, in assay [2], the inhibition of aggregation was -7.5% (inactive). Further, the values for the nuclei count in assay [2] and in assay [3] were 103% and 108%, respectively. In assay [4], the fluorescence slope is -0.614 (inactive). The NADPH fluorescence slope in assay [5] is 5.9e-06 (inactive). For the same compound, in assay [6], the slope is 0.0058 (inactive).
With `Cc1cccc(NC(=O)CCN2CCN(C/C=C/c3ccccc3)CC2)c1`, in assay [1], the cell count was determined as 727. The inhibition was 4.3% (inactive) in assay [1], 15.3% (inactive) in assay [3], 13.8% (inactive) in assay [7] and 6.07% (inactive) in assay [8]. The inhibition of aggregation in assay [2] is 4.2% (inactive). Further, the nuclei count in assay [2] is 98.6%; in assay [3], 104%. Moreover, in assay [4], the fluorescence slope was -0.511 (inactive). Moreover, the NADPH fluorescence slope in assay [5] is -2.6e-05 (inactive). Besides, the slope in assay [6] is 0.00628 (inactive).
`Cc1cc(C)nc(SC2=CS(=O)(=O)c3ccccc32)n1`: in assay [1], the cell count stood at 409. In addition, the inhibition was 4.2% (inactive) in assay [1], -15.3% (inactive) in assay [3], 9.85% (inactive) in assay [7] and -5.16% (inactive) in assay [8]. Also, the inhibition of aggregation in assay [2] is -0.8% (inactive). Moreover, the nuclei count in assay [2] was found to be 107%; in assay [3] it was 95.9%. Further, the fluorescence slope in assay [4] was -0.358 (inactive). For the same compound, the NADPH fluorescence slope in assay [5] is 3.3e-05 (inactive). Also, in assay [6], the slope is 0.00592 (inactive).
Take `Cc1cccc(Nc2nc3c(c(=O)n(C)c(=O)n3C)n2Cc2ccccc2)c1`: in assay [1], the cell count amounted to 470. Further, the inhibition in assay [1] is 7.2% (inactive); in assay [3] it was -73.5% (inactive); in assay [7] it was 3.57% (inactive); in assay [8], 20.4% (inactive). The inhibition of aggregation in assay [2] is 6.5% (inactive). In addition, the results for the nuclei count in assay [2] and in assay [3] were 94.7% and 106%, respectively. For the same compound, the fluorescence slope in assay [4] was -0.588 (inactive). In assay [5], the NADPH fluorescence slope was -2.8e-05 (inactive). The slope in assay [6] was 0.00618 (inactive).
For the compound `COc1ccc(Cc2nc(-c3ccc(NC(=O)c4cccnc4)cc3)no2)cc1`, the cell count in assay [1] came to 609. For the same compound, the inhibition in assay [1] was 9.6% (inactive); in assay [3] it was -45.6% (inactive); in assay [7], -8.06% (inactive); in assay [8], -67.3% (inactive). In assay [2], the inhibition of aggregation is 23.4% (inactive). Further, the results for the nuclei count in assay [2] and in assay [3] were 121% and 96.3%, respectively. Also, in assay [4], the fluorescence slope was -0.6 (inactive). Moreover, in assay [5], the NADPH fluorescence slope was -5e-05 (inactive). Further, the slope in assay [6] was 0.0059 (inactive).
For `CN=C(Nc1ccc2c(c1)OCO2)SC1CC(=O)N(c2ccccc2)C1=O` (centres undefined), the cell count in assay [1] amounted to 699. For the same compound, the inhibition was 11% (inactive) in assay [1], 7.9% (inactive) in assay [3], 10% (inactive) in assay [7] and 17.2% (inactive) in assay [8]. For the same compound, the inhibition of aggregation in assay [2] was 6.4% (inactive). The nuclei count was 95.4% in assay [2] and 112% in assay [3]. Further, the fluorescence slope in assay [4] was -0.381 (inactive). For the same compound, the NADPH fluorescence slope in assay [5] is -3.2e-05 (inactive). Further, in assay [6], the slope was 0.00557 (inactive).
With `CC(C)C(c1nnnn1CC1CCCO1)N1CCN(Cc2ccc3c(c2)OCO3)CC1` (centres undefined), in assay [1], the cell count is 357. Besides, the inhibition in assay [1] is 4.8% (inactive); in assay [3], -55.1% (inactive); in assay [7], 9.72% (inactive); in assay [8], 12.5% (inactive). Further, in assay [2], the inhibition of aggregation is -10.8% (inactive). For the same compound, the nuclei count in assay [2] was determined as 113%; in assay [3], 110%. Further, the fluorescence slope in assay [4] is -0.521 (inactive). Besides, the NADPH fluorescence slope in assay [5] was -5.8e-05 (inactive). Moreover, the slope in assay [6] is 0.00548 (inactive).
For `CCc1nnc(NC(=O)c2cc3c(s2)CCCCC3)s1`, in assay [1], the cell count was 662. The inhibition in assay [1] is 4.4% (inactive); in assay [3], -89.1% (inactive); in assay [7], -50.8% (inactive); in assay [8], -103% (inactive). Moreover, in assay [2], the inhibition of aggregation is 4.1% (inactive). Further, the results for the nuclei count in assay [2] and in assay [3] were 131% and 108%, respectively. Also, the fluorescence slope in assay [4] was -0.406 (inactive). The NADPH fluorescence slope in assay [5] was -0.000125 (inactive). Also, the slope in assay [6] was 0.00621 (inactive).
On to `Cc1ccccc1-c1nc(CN2CCC(C(=O)NC3CCN(Cc4ccccc4)CC3)CC2)c(C)o1`, for which the cell count in assay [1] worked out at 612. Moreover, the inhibition in assay [1] is 3.7% (inactive); in assay [3] it was 13% (inactive); in assay [7], -19.2% (inactive); in assay [8] it was 78% (active). For the same compound, the inhibition of aggregation in assay [2] is -89.7% (inactive). Also, the nuclei count amounted to 107% in assay [2] and 108% in assay [3]. The fluorescence slope in assay [4] is -0.561 (inactive). Besides, the NADPH fluorescence slope in assay [5] was -3e-05 (inactive). Moreover, the slope in assay [6] was 0.0054 (inactive).
As for `COC(=O)c1ccccc1NC(=O)C1CC(=O)N(c2ccccc2)C1` (centres undefined), the cell count in assay [1] stood at 576. Besides, the inhibition in assay [1] is -5.8% (inactive); in assay [3], -18.1% (inactive); in assay [7] it was 10.2% (inactive); in assay [8] it was 6.98% (inactive). The inhibition of aggregation in assay [2] is 13.9% (inactive). The nuclei count stood at 99.5% in assay [2] and 106% in assay [3]. In addition, in assay [4], the fluorescence slope is -0.496 (inactive). Also, the NADPH fluorescence slope in assay [5] was -5.9e-05 (inactive). Further, in assay [6], the slope is 0.00531 (inactive).
